Most compounds without a hit are left out; they make up all but 2.4% or so of the library.
NOD2-RIPK2 inh = NOD2-RIPK2 protein interaction inhibition. O43353. CHO BLA complementation NOD2-RIPK2, CCF4 ratio. inhibition, % at 4.98 µM. 360,000 tested, 0.38% active. AID 624267; in the data active = inhibition above about 21%;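 also: 0% = vehicle only and 100% = reference blocker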
TLR9-MyD88 inh = TLR9-MyD88 interaction inhibition; 340,000 tested, 0.21% active; Q9NR96+Q99836; CHO BLA complementation TLR9-MyD88, CCF4 FRET ratio; inhibition, % at 4.98 µM; AID 504734;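 active = inhibition above the mean over all tested compounds plus 3 SD, cut at about 21% in these data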;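 also: 0% = DMSO only wells and 100% = clavulanate BLA inhibitor control wells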
TLR4 MyD88 comp = TLR4-MyD88 interaction inhibition in cells. inhibition, % at 8.4 µM. 200,000 tested, 0.18% active. AID 861. HeLa CL3-4 TLR4/MyD88 BLA complementation, FRET ratio. O00206+Q99836; in the data active = inhibition above about 25%;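 also: 0% = vehicle and 100% = reference inhibitor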
HTR2A ag = activates the mouse 5-HT2A serotonin receptor. P35363. CHO-K1 mHTR2A beta-arrestin complementation, luminescence; percent of 30 µM serotonin response. activation, % at 7.6 µM. 360,000 tested, 0.66% active;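 active = activation above a run cutoff, the mean activation of all tested compounds plus 3 SD, cut at about 14% in these data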;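 also: 0% = plate median of compound wells and 100% = 30 µM serotonin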
TMEM16A act = activates or potentiates the mouse TMEM16A chloride channel; Q8BHY3; HEK293 TMEM16A/YFP-H148Q/I152L, iodide quench fluorescence; active compounds read low; B-score at 10 µM; 340,000 tested, 0.3% active;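 active = fluorescence-ratio B-score plate-corrected deviation score at least 3 library SD below zero, with starting fluorescence score within 5 deviations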;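 also: channel opened by trigger with iodide after compound preincubation; score built on the fluorescence ratio of max minus min over baseline; more negative score means more quench and so TMEM16A activation or potentiation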
Target sequence (Q8BHY3 whole entry, looked up): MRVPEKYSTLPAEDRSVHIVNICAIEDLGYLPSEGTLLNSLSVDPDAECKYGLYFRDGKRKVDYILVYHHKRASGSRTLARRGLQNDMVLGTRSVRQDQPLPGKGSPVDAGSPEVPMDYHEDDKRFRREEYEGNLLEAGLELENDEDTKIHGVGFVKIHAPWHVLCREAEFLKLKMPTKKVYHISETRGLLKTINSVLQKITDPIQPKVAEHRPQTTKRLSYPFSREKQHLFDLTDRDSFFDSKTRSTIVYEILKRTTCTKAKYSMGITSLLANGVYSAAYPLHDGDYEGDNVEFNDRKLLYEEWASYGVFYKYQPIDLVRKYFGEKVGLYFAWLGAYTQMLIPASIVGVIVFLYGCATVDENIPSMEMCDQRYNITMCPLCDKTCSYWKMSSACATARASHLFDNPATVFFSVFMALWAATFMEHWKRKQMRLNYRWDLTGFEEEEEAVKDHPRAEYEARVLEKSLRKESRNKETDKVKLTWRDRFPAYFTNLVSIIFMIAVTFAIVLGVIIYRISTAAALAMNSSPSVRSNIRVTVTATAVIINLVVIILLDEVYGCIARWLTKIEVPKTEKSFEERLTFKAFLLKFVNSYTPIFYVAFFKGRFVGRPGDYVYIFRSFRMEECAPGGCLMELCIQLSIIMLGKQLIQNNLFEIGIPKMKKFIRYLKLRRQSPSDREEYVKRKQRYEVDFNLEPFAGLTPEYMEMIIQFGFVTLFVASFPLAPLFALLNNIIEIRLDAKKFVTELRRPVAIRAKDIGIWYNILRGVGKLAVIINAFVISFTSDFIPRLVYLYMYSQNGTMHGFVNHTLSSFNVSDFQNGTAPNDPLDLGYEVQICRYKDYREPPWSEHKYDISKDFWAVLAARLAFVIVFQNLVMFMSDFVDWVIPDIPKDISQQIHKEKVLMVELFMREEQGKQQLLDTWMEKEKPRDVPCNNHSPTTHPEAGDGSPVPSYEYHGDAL
TMEM16A inh = blocks the mouse calcium-activated chloride channel TMEM16A | Q8BHY3 | HEK293 TMEM16A/YFP iodide influx fluorescence, ionomycin | normalized B-score (activity score, 25-100; higher = stronger inhibition) at 10 µM | 310,000 tested, 1.2% active;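 active = ratio plate-corrected score three or more library SD toward inhibition, starting fluorescence score within five deviations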;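 also: score derived from kinetic fluorescence span divided by baseline fluorescence per well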
* hit, by the source's call; i = inactive; / = not tested or not shown; ! = not confirmed by another sample.

SMILES | NOD2-RIPK2 inh | TLR9-MyD88 inh | TLR4 MyD88 comp | HTR2A ag | TMEM16A act | TMEM16A inh
COc1ccc(OCCCC(=O)N2CCCc3ccccc32)cc1 | -2 | 0 | 3 | -7 | -6.4* | i
COCCn1c(-c2ccccc2)csc1=Nc1cccnc1 | -8 | / | -4 | -2 | i | 25*
COc1cccc(-c2coc3c(C)c4oc(=O)c(CCC(=O)O)c(C)c4cc23)c1 | -6 | -3 | / | 0 | i | 100*
COc1cccc(C(=O)Nc2ccc3c(cc2=O)[C@@H](NC(C)=O)CCc2cc(OC)c(OC)c(OC)c2-3)c1 | 12 | 3 | / | 16* | i | i
Cc1cc(C)c(C#N)c(SCc2ccccc2F)n1 | 0 | 7 | -7 | 3 | i | 25*
COc1ccc(-c2csc(Nc3ccc(C)cn3)n2)cc1OC | 3 | -3 | 3 | -3 | i | i
C=C(C)Cn1c(C(C)NC(=O)CCC)nc2ccccc21 (configuration not stated) | 0 | -8 | 6 | -2 | i | i
COC(=O)CC(NS(=O)(=O)c1cccs1)c1ccc2c(c1)OCO2 (configuration not stated) | -2 | -1 | / | 5 | i | i
O=C(OCc1ccccc1)N(CCCCN(CCCNCc1ccccc1)C(=O)OCc1ccccc1)CCCNCc1ccccc1 | 14 | -9 | / | -10 | -5.4* | /
CN1CCN(/N=C/c2ccc(N(C)c3ccccc3)cc2)CC1 | 1 | 0 | -13 | -5 | i | i
N#Cc1c(/N=C/C=C/c2ccccc2)sc2c1CCCC2 | -4 | 4 | -13 | 16* | i | i
CCOC(=O)C1CCCN(C(=O)c2cccc(S(=O)(=O)NCc3ccccc3)c2)C1 (configuration not stated) | -8 | -3 | / | 12 | / | /
O=c1cc(-c2ccccc2Cl)oc2c(NS(=O)(=O)c3cc(Cl)cc(Cl)c3O)ccc(O)c12 | 6 | -6 | 2 | 3 | i | 100*
CCOC(=O)c1csc(NC(=O)c2ccc(S(=O)(=O)N(C)C)cc2)n1 | -4 | 3 | -4 | 2 | i | i
N/C(=N\OS(=O)(=O)c1ccc2ccccc2c1)c1ccccn1 | -9 | -5 | 1 | 0 | -26* | /
COc1cc(C(=O)NS(=O)(=O)c2ccccc2C)ccc1Cc1cn(C)c2ccc(NC(=O)OC3CCCC3)cc12 | / | / | / | / | / | 100*
Cn1nc(C(F)(F)F)c(-c2ccccc2)c1NC(=O)c1cccnc1 | 1 | 6 | / | -2 | i | i
CCOC(=O)c1c(C)[nH]c(C(=O)CN2CC(C)OC(C)C2)c1C (configuration not stated) | -10 | 3 | -15 | 17* | i | i
COC(=O)NC1CCC(NC(=O)OC)CC1 (configuration not stated) | 0 | 5 | 4 | 0 | i | i
COc1ccccc1N1CCN(S(C)(=O)=O)CC1 | 1 | 1 | -10 | 5 | i | i
CC(C)Oc1ccc(CNC(=O)CC(c2ccccc2)c2cc(Cl)ccc2O)cc1 (configuration not stated) | -20 | 5 | -7 | 3 | i | 100*
Cc1ccc(NS(=O)(=O)c2ccc(NC(=O)CSc3ccc(Cl)cc3)cc2)c(C)c1 | 4 | 4 | 0 | 5 | i | 25*
CSc1ccccc1NC(=O)CSCc1ccc(C)cc1 | -7 | 5 | -2 | 0 | -20* | i
CCN(CC)S(=O)(=O)c1ccc(OC)c(NC(=O)c2ccc([N+](=O)[O-])cc2)c1 | 7 | 3 | 11 | -4 | i | i
O=C(c1ccco1)N(Cc1ccc(Cl)cc1)C1CCS(=O)(=O)C1 (configuration not stated) | 0 | -7 | / | 8 | i | i
SMILES | NOD2-RIPK2 inh | TLR9-MyD88 inh | TLR4 MyD88 comp | HTR2A ag | TMEM16A act | TMEM16A inh
Cc1cc(N2O[C@]34C=C[C@]25C[C@@H](O)CC[C@]5(C)C3CC[C@]2(C)[C@@H]([C@H](C)/C=C/[C@H](C)C(C)C)CC[C@H]24)no1 (some centres not stated) | -3 | -10 | / | 8 | / | /
O=C(Cc1ccccc1)NN1C(=O)C2C3C=CC(C3)C2C1=O (configuration not stated) | 3 | -3 | -4 | 1 | -38* | i
CC(C)(C)C(=O)Cn1ncc(N2CCOCC2)c(Cl)c1=O | -1 | 2 | / | 6 | i | i
Cc1cc(C)n(C(=O)/C(C#N)=N/Nc2cc(Cl)cc(Cl)c2)n1 | -1 | 13 | 2 | 1 | i | 100*
COc1ccc2ncn(-c3ccccc3)c2c1 | -16 | -2 | 9 | 6 | i | i
CCOc1cc(N2CCOCC2)c(OCC)cc1NC(=O)c1nc2nc(C)cc(C)n2n1 | 3 | -8 | / | 8 | i | i
Cc1ccc(C(=O)N2CCN=C2SCc2ccc([N+](=O)[O-])cc2)cc1 | -3 | -3 | 7 | -2 | -5.8* | i
CCCCCn1c(=O)[nH]c2cc(C(=O)N3CCN(Cc4ccc5c(c4)OCO5)CC3)ccc2c1=O | -6 | 7 | 2 | -1 | i | i
Cc1ccc(S(=O)(=O)N2[C@@H](c3ccccc3)C(C(=O)O)=CC[C@H]2c2ccc(C(C)C)cc2)cc1 | -8 | -6 | / | 13 | i | 100*
COc1ccc(/C=C/c2nc3ccccc3c(=O)o2)cc1 | 7 | 3 | / | 0 | i | i
CCC(C)Sc1cc(-c2nc3ccc(C)cn3c2NCc2ccccc2)ccc1OC (configuration not stated) | 27*! | -3 | / | 10 | i | i
CCCCCCCCCCS(=O)(=O)N/N=C/c1ccc([N+](=O)[O-])cc1 | 2 | 2 | -3 | -1 | i | 100*
Cc1ccccc1NC(=O)CCC(=O)N/N=C/c1c[nH]c2ccccc12 | -11 | 0 | -8 | 0 | i | i
CCC(=O)NC1=C(Cl)C(=O)C(NC(=O)CC)=C(Cl)C1=O | 23* | 11 | / | 12 | i | /
C=CCNC(=S)NNC(=O)COc1ccc2cc(Br)ccc2c1 | -5 | -5 | -12 | 16* | i | i
O=S(=O)(Cc1cccc(F)c1)c1c[nH]c2ccccc12 | 3 | -9 | 2 | 4 | i | i
CC(=O)c1ccc(NC(=O)CN2C(=O)COc3ccc(Cl)cc32)cc1 | 7 | 3 | 6 | 5 | i | i
Cc1cc(C)n2cc(COc3ccc4ccccc4c3)nc2n1 | 9 | -2 | -1 | 5 | i | i
CC(=O)C[C@@H]1OC2CCCCC2N1S(=O)(=O)c1ccc(C)cc1 (some centres not stated) | 3 | / | / | 0 | / | /
CC(=O)NC(CC(=O)NC(C)c1ccc(Cl)cc1Cl)c1ccccc1 (configuration not stated) | 1 | 4 | -11 | -1 | -32* | i
Cc1cccc(/C=N/NC(=O)NC23CC4CC(CC(C4)C2)C3)n1 | -9 | / | / | 4 | i | i
CC1CCCN(c2nc(-c3cccnc3)nc3scc(-c4ccccc4)c23)C1 (configuration not stated) | 8 | 1 | -1 | 5 | i | i
Cc1nnc(SCCCN2C(=O)c3ccccc3C2=O)o1 | -4 | 6 | -10 | 1 | i | i
CC(C)Cn1c(CN2CCCCC2C)nc2c1c(=O)n(C)c(=O)n2C (configuration not stated) | -4 | 4 | -7 | -2 | -8.2* | i

Screening results deposited in PubChem by several laboratories.
